From PubChem BioAssay
The sample as a whole holds a higher share of hits than the screen did.
Algae TAG accum: inducers of TAG accumulation in Chlamydomonas, primary screen, qHTS, Chlamydomonas reinhardtii; 44,000 tested, 0.84% active; calls only at 10 µM (by protocol); AID 1159537, 2015; Nile Red fluorescence, 72 h; call rule not given here;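 further: hits raise Nile Red signal meaning more stored TAG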
Calls only; – = inactive; + = active, no number.

SMILES	Algae TAG accum
O=C(Nc1ccc(Cl)cc1)c1ccccc1Br	–
CCN1CCN(C2CCC(C(C)(C)C)CC2)CC1 (centres undefined)	+
O=C(Nc1ccc(Br)cc1)c1ccccc1Cl	+
CC(=O)c1ccc(NC(=O)c2ccc(-c3ccccc3)cc2)cc1	–
COc1cc(Nc2nc(-c3cccc([N+](=O)[O-])c3)cs2)c(OC)cc1Cl	–
O=C(Nc1cccc(Cl)c1)Nc1ccc(F)cc1F	–
O=C1CC(Nc2ccc(F)cc2)C(=O)N1c1ccc(F)cc1 (centres undefined)	–
Cc1cc(OCC(=O)N2CCOCC2)cc(C)c1NC(=O)C12CC3CC(CC(C3)C1)C2	–
C/C=C(\C)CN1CCN(Cc2ccccc2)CC1	–
Cc1ccc(C(=O)c2ccc(N3CCCC3)c([N+](=O)[O-])c2)cc1	–
COc1ccc(CN2CCN(C/C=C/c3ccccc3)CC2)cc1	+
COc1cccc(CN2CCN(Cc3ccc(F)cc3)CC2)c1OC	+
O=C(Nc1ccccc1F)c1ccc(Br)cc1	–
O=C(Nc1ccc(Cc2ccncc2)cc1)c1cc(Br)ccc1Cl	+
O=C(c1ccc([N+](=O)[O-])cc1)n1nnc2ccccc21	–
CCOc1ccc(C(=O)Nc2ccc(F)c(Cl)c2)cc1	–
COc1cccc(C(=O)Nc2ccc3oc(-c4ccc(F)cc4)nc3c2)c1	–
COc1ccc(CN2CCN(Cc3cccc(OC)c3OC)CC2)cc1	–
CC1CCN(S(=O)(=O)c2cccc(C(=O)NCCc3ccccc3)c2)CC1	–
CC1=CC(C)(C)N(C(=O)Cc2ccccc2)c2ccccc21	–
CCN(CC)c1ccc(CN2CCN(C)CC2)cc1	–
COc1cc(C(=O)Nc2ccc(OCc3ccccc3)cc2)c([N+](=O)[O-])cc1OC	–
COc1ccc(CN2CCN(Cc3ccc4c(c3)OCO4)CC2)c(OC)c1	–
CN1CCN(c2ccc(C(=O)c3ccc(Cl)cc3)cc2[N+](=O)[O-])CC1	–
COc1ccc(CN2CCN(Cc3ccc(SC)cc3)CC2)c(OC)c1OC	–
SMILES	Algae TAG accum
C(=C\c1ccccc1)/CN1CCN(C2C3CC4CC(C3)CC2C4)CC1 (centres undefined)	+
Clc1cc(Br)ccc1OCCN1CCOCC1	–
COc1ccc(OCc2nc3c4c5c(sc4ncn3n2)C(C)(C)NC(C)(C)C5)cc1	–
COc1ccc(CN2CCN(C)CC2)cc1OCc1ccccc1	–
C=CCn1c(=O)c(-c2nc3ccccc3c(=O)[nH]2)c(O)c2ccccc21	–
COc1ccc(CN2CCCN(C)CC2)c(OC)c1	–
c1ccc(CN2CCC(N3CCN(C4CCCC4)CC3)CC2)cc1	–
N#CCCN(CCN1CCCC1)S(=O)(=O)c1cccc2nsnc12	–
Nc1ccc(C(=O)Nc2ccc(Cl)cc2Cl)cc1	+
Cc1c(C(=O)N(C)c2ccccc2)oc2ccccc12	–
O=C(Nc1ccc(Cl)cc1F)c1ccc(C(=O)Nc2ccc(Cl)cc2F)cc1	–
O=C(NCc1ccc2c(c1)OCO2)c1cncc(Br)c1	–
C=CCNC(=O)/C(=C\c1ccc([N+](=O)[O-])cc1)NC(=O)c1ccco1	–
C/C(=C\c1ccccc1)CN1CCN(C)CC1	+
Cc1ccccc1OCC(=O)Nc1ccccc1C(=O)NCc1cccnc1	–
C=C(C)CN(CC)C(=O)C1CCN(CC2CC=CCC2)CC1 (centres undefined)	+
C=CCc1cccc(C)c1OCCCN1CCCC1	–
CSc1ccccc1C(=O)Nc1ccc2c(c1)OC1(CCCCC1)O2	–
Cc1cc(C)c(S(=O)(=O)N2CCC(C(=O)O)CC2)c(C)c1	–
Clc1cc(Br)ccc1OCCCN1CCCC1	–
CCN1CCN(C2CCCC(C)C2)CC1 (centres undefined)	–
O=C(Nc1ncccn1)c1ccc([N+](=O)[O-])cc1	–
Cc1ccc(NC(=O)CN2CCN(c3ccc(F)cc3)CC2)cc1	–
Cc1cc(C=O)c(C)n1-c1ccc(Br)cc1F	+
CC(C)C(=O)Nc1ccc(NC(=O)c2ccc(-c3ccc(Cl)cc3)o2)cc1	–
SMILES	Algae TAG accum
CN1CCN(Cc2ccc3c(c2)Cc2ccccc2-3)CC1	+
Cc1cc(C)nc(NC(=O)c2ccc(Br)o2)n1	–
C/C(=C\c1ccccc1)CN(C)C1CCN(C)CC1	–
O=C(CSc1nc(-c2ccccc2)cc(=O)[nH]1)Nc1cc(Cl)cc(Cl)c1	–
c1ccc2c(c1)CCN(Cc1ccc3c(c1)OCO3)C2	+
CCN(CC)S(=O)(=O)c1ccc(OC)c(NC(=O)c2cccc(Br)c2)c1	–
OC1CCCN(Cc2ccc3c(c2)Cc2ccccc2-3)C1 (centres undefined)	–
O=S(=O)(Cc1ccccc1)N1CCN(S(=O)(=O)c2ccc(F)cc2)CC1	–
CCCN1CCC(N2CCN(c3ccc([N+](=O)[O-])cc3)CC2)CC1	–
O=C(Nc1ccccc1C(=O)NCCc1ccccc1)c1ccncc1	–
c1cc2c(cc1CNC1CCCC1)OCO2	+
O=C1C(=O)N(Cc2ccc(F)cc2)c2ccc(Br)cc21	–
COc1ccc(C(=O)Nc2cc(C(N)=O)c(Cl)cc2Cl)cc1	–
Cc1ccc(N(Cc2ccc(C(=O)Nc3ccc4c(c3)OCCO4)cc2)S(C)(=O)=O)cc1C	–
COc1cccc(CN2CCN(Cc3cc(OC)c(OC)c(OC)c3)CC2)c1OC	–
Clc1cc(Br)ccc1OCCCN1CCOCC1	+
COc1cc(C)c(CN2CCC(N3CCCCC3)CC2)cc1C	–
Cc1ccccc1OCC(=O)Nc1ccccc1[N+](=O)[O-]	–
CN1CCCN(Cc2cccc(Oc3ccccc3)c2)CC1	+
Cc1cc(-n2nc(C)cc2C)nc(N)n1	–
COc1ccc(Br)cc1C(=O)Nc1ccc(Cc2ccncc2)cc1	–
C=CCc1cccc(C)c1OCCCN1CCN(C)CC1	+
Cc1cc(Cl)c(OCCOCCN2CCNCC2)c(Cl)c1	–
CC(C)c1ccc(C(C)(C)CC(=O)O)cc1	–
COc1ccc(Cl)cc1-n1c(C)cc(C=O)c1C	–
SMILES	Algae TAG accum
O=C(Nc1ccccc1)/C(=C\c1ccc([N+](=O)[O-])cc1)NC(=O)c1ccco1	–
O=C(Nc1ccccc1F)[C@@H]1C2C=CC(C2)[C@@H]1C(=O)O (some centres undefined)	–
O=C1C(=O)N(CCCN2CCOCC2)C(c2cccnc2)C1=C(O)c1ccc(Cl)cc1 (centres undefined)	–
COc1cc(C(=O)N2CCN(Cc3ccccc3F)CC2)cc(OC)c1OC	–
c1ccc(C2CCC(N3CCN(Cc4ccncc4)CC3)CC2)cc1 (centres undefined)	+
O=C(c1ccccc1)N1CCN(C2C3CC4CC(C3)CC2C4)CC1 (centres undefined)	–
OCC1CCCN(Cc2ccc3c(c2)Cc2ccccc2-3)C1 (centres undefined)	–
COc1cc(SC)ccc1C(=O)Nc1ccc(S(N)(=O)=O)cc1	–
CCc1nnc(NC(=O)c2cc(OC)c(OC)c(OC)c2)s1	–
Cc1ccc(OCCn2ccnc2)c(Cl)c1	–
Cc1cccc(-c2cc(NC(=O)c3ccc([N+](=O)[O-])cc3)n[nH]2)c1	+
O=C(COc1ccc(Br)cc1)NC1CCCC1	–
Cc1ccc(CN(C)C2CCN(C)CC2)s1	+
COc1ccc(CC(=O)NC2CCCC2)cc1	–
O=C(CSc1nc2ccccc2o1)NC1CCCCC1	–
Cc1cccc(-c2cc(NC(=O)c3ccccc3[N+](=O)[O-])n[nH]2)c1	–
CC(=O)NCCc1ccc(S(=O)(=O)Nc2ccc(OCC(N)=O)cc2)cc1	–
Cc1cc(C)c(OCCCN2CCCC2)c(C)c1	–
